Laboratory results reported in PubChem BioAssay.

Experiment: 384-well plate pilot, post-Golgi transport modulator project, inhibition of yeast transport mutant growth (AID 636)
Conditions: absorbance 615 nm, about 18 h, hits give high values; in the data active = inhibition above about 31%; inactive = the rest

inhibition, inactive:
O=C(CNC(=O)c1cccs1)NCCN1CCN(c2ccccc2F)CC1 -3.95%
Cc1ccc(Cn2ccc(NC(=O)c3noc4c3CCCC4)n2)cc1 -3.25%
COc1cc(NC(=O)c2cc(-n3cnnc3)ccc2Cl)cc(OC)c1 0%
COC(=O)c1ccccc1NC(=O)c1ccc(-c2ccccc2F)o1 -8.36%
O=C(CN1C(=O)CCS(=O)(=O)c2ccccc21)NCc1ccc(F)cc1 -5.2%
Cc1c(O)c(CN2CCCC(C)C2)cc2c3c(c(=O)oc12)CCC3 (stereo unspecified) -6.97%
CC1(C)NC(=O)N(CC(O)CN2CCCCC2)C1=O (stereo unspecified) -3.73%
CCCOc1ccc(N2C(=O)CC(NCCCN3CCC(C(N)=O)CC3)C2=O)cc1 (stereo unspecified) -1.97%
Cc1ccc(Nc2nnns2)cc1C -1.04%
COc1ccc(S(=O)(=O)N2CCC(C(=O)NCc3ccco3)CC2)cc1 -4.53%
C=C(CC)C(=O)c1ccc(OCC(=O)O)c(Cl)c1Cl -2.47%
Cc1cccc(OCC(=O)Nc2ccccc2N2CCN(C(=O)C(C)C)CC2)c1C -1.95%
O=C(NC1CC1)c1cccc(Nc2ccc(-c3ccc4c(c3)OCCO4)nn2)c1 -0.81%
Cc1ccccc1C(=O)N1CCC(C(=O)Nc2ccc(S(=O)(=O)N3CCCC3)cc2)CC1 -4.55%
CC(=O)c1cc(-c2ccccc2)n(CC(=O)N2CCN(C3CCCC3)CC2)c1C -5.58%
CCOc1ccccc1N1C(=O)CC(Sc2ncccc2C(=O)O)C1=O (stereo unspecified) -3.29%
